Screening data from PubChem BioAssay.
uPA surface inh: cell surface uPA generation inhibition; Potency, µM (highest dose often 38.3 µM), for inactives: top-dose activity change, negative = inhibition, most hits filed as inhibitors; actives 0.31% (n = 330,000); cell surface uPA generation assay, qHTS; active = well fitted inhibition curve with a large enough effect; inconclusive = small, poorly fitted or top-dose-only effect; inactive = no such curve, though single readings can be large or run the other way; tested in mouse RAW 264.7 cells; also: potency is read from the fitted curve at half-maximal effect; nearly all actives have a fitted effect of over 55% in size
IL-1B inflam inh: inflammasome signaling inhibition, IL-1 beta readout. THP-1 LPS/ATP IL-1B secretion, AlphaLISA, 16 h; stronger effect = lower value. activity change, % at 57.5 µM. actives 4.7% (n = 360,000). AID 743279; in the data active = activity change below about -50%; inconclusive = mostly about -30% to -49%
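THP-1 cells pretreated 1 hr with compounds (up to 57.5 uM final), then stimulated with LPS (250 ng/mL final) plus ATP (1.25 mM final); secreted IL-1B measured by AlphaLISA after 16 hr, decreased signal indicating inhibition.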
DT40 TDP1 CPT: growth inhibition of DT40 Tdp1-/-;hTDP1 cells with camptothecin (screen for TDP1 inhibitors). chicken DT40 Tdp1-/-;hTDP1 cells + 20 nM CPT, ATP luminescence, 48 h. Potency, µM (top dose mostly 46.2 µM), inactives show at the highest dose activity change, negative = growth inhibition, most hits filed as inhibitors. actives 12% (n = 420,000). AID 686979; also: potency is read from the fitted curve at half-maximal effect; nearly all actives have a fitted effect of over 55% in size
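Chicken DT40 Tdp1-/- cells stably complemented with human TDP1 were seeded at 400 cells/well in medium containing 20 nM camptothecin, exposed to pin-transferred compounds, and grown at 37 °C for at least 48 hr. Viability was read as ATP luminescence.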
HT1080-NT tox: kills 2HG-producing HT-1080-NT fibrosarcoma cells; HT-1080-NT fibrosarcoma viability, CellTiter-Glo ATP luminescence, 48 h; Potency, µM (doses to about 46.1 µM), without a hit: at the top dose activity, negative = less viability, most hits filed as cytotoxic; actives 1.6% (n = 360,000); AID 686970;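 also: NT is the 2HG producing partner of a matched IDH1 knockdown line; potency is read from the fitted curve at half-maximal effect; 0% = DMSO-treated cells and -100% = media-only wells without cells; nearly all actives have a fitted effect of over 55% in size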
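Viability by CellTiter-Glo luminescence after 48 h compound exposure at 37C of HT-1080-NT cells (750/well, RPMI, 5% FBS). % activity scaled between DMSO wells and medium-only wells, then curve-fitted and categorized by curve class.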
TDP1 cell noCPT: qHTS for Inhibitors of human tyrosyl-DNA phosphodiesterase 1 (TDP1): qHTS in cells in absence of CPT | DT40 Tdp1-/- hTDP1 cells, no CPT, ATP luminescence, 48 h | Potency, µM (highest dose often 46.2 µM), inactives show top-dose activity change, negative = growth inhibition, usual class: inhibitors | actives 15% (n = 420,000); also: potency is read from the fitted curve at half-maximal effect; nearly all actives have a fitted effect of over 55% in size
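Growth of hTDP1-complemented DT40 Tdp1-knockout cells is measured by ATP luminescence after at least 48 hr compound exposure at 37 °C, with DMSO substituting for the 20 nM CPT used in the parallel screen.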
HT1080 IDH1KD tx: toxicity to HT-1080 IDH1 knockdown cells (counter line); HT-1080 IDH1 knockdown viability, ATP luminescence, 48 h; Potency, µM (highest dose often 46.1 µM), for the others: top-dose activity, negative = toxicity, most hits filed as cytotoxic; actives 2% (n = 360,000);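 also: potency is read from the fitted curve at half-maximal effect; 0% = DMSO wells and -100% = cell-free medium wells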
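Assay cells: HT-1080 with IDH1 knockdown, 750 per well, RPMI/5% FBS. Exposure: 48 h at 37 °C following 2 h pre-incubation. Read: CellTiter-Glo luminescence; fitted concentration-response, curve class assigned.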
Active calls of the source: *; ? = inconclusive; · = no result shown; [ ] = another dose, or the depositor's remark. This is a sample that favours compounds with a hit; in the whole collection about 19% have one here. Unless noted, calls follow the shape of the dose curve; as a rule, active = well fitted curve in the direction sought with a large enough effect; inconclusive = small, poorly fitted or top-dose-only effect, or another doubt; inactive = no such curve, though single readings can be large; an effect the other way counts as inactive or inconclusive. Unless noted, % is scaled to controls: 0 for no effect and ±100 for the full control effect.

SMILES	uPA surface inh	IL-1B inflam inh	DT40 TDP1 CPT	HT1080-NT tox	TDP1 cell noCPT	HT1080 IDH1KD tx
CC(C)(C)n1nnnc1C(c1ccccc1)N1CCCN(Cc2ccc(F)cc2)CC1 (configuration not stated)	·	-29	?	-14%	?	0%
CCOc1cc(C(=S)N2CCOCC2)ccc1OS(=O)(=O)c1ccc(NC(C)=O)cc1	-20%	-53*	10µM*	-2%	16µM*	-2%
CC1COCC(C)N1C(=O)c1cccnc1 (configuration not stated)	·	0	-2%	3%	-24%	9%
NCC1C2CCC(O2)C1CO (configuration not stated)	·	-4	8%	11%	6%	3%
CC1=C(C(=O)N(C)C)CC(CC(=O)NCc2cccc3ccccc23)C(=O)N1CCCN1CCCC1=O (configuration not stated)	·	11	21%	0%	16%	6%
O=C(NCc1ccncc1)c1ccc2nc(Cc3ccccc3F)oc2c1	-8%	-7	26µM*	-16%	?	-22%
COc1ccc(C2(C(=O)NCC3Cc4cccc(-c5cccnc5)c4O3)CCCC2)cc1 (configuration not stated)	·	·	-7%[9.04 µM]	·	?	·
COc1ccc(OCC(=O)NNC(=O)C(=O)Nc2cc(OC)ccc2OC)cc1	-8%	0	?	-2%	-21%	-2%
CCC(SC1=N/C(=C/c2ccccc2OC)C(=O)N1c1ccccc1)C(=O)Nc1cc(C)on1 (configuration not stated)	12%	-3	12µM*	4%	8.2µM*	5%
CCOC(=O)c1[nH]c(C)c(C(=O)N2CCN(c3ccccc3)CC2)c1C	·	0	-19%	3%	?	-25%
COc1ccc(-c2ccc(C(=O)Nc3cccc(C(C)=O)c3)c3occc23)c(C)c1	·	11	12µM*	-22%	8.2µM*	?
Cc1ccc(S(=O)(=O)NN=C2C3CC4CC(C3)CC2C4)cc1	3%	-2	7%	-1%	1%	8%
CCOC(=O)C(NC(=O)c1ccccc1)(OCC1(CC)COC1)C(F)(F)F (configuration not stated)	1%	12	-3%	-1%	-9%	-3%
CCOC(=O)C1CCN(c2ncnc3c2oc2ccccc23)CC1	-11%	11	?	?	16µM*	-5%
COc1ccc(OCC(=O)OCc2cc(=O)n3nc(C4CC4)sc3n2)cc1	·	·	1%	·	-21%	·
COc1cc(C)nc(NC(=S)N(C)C(=O)c2ccccc2)n1	4%	13	-4%	4%	-9%	5%
CC(=O)Nc1ccc(S(=O)(=O)NC2(C(F)(F)F)C(=O)Nc3c2c(=O)[nH]c(=O)n3-c2ccc(C)c(C)c2)cc1 (configuration not stated)	·	·	2%	·	-1%	·
Cc1ccc(NC(=O)Nc2cccnc2)cc1Cl	-1%	?	?	3%	-6%	0%
CNc1nc(-c2ccccc2C(F)(F)F)nc2ccccc12	·	·	?	·	-5%	·
Cc1ccc(C(=O)c2cn(Cc3ccccc3)c3cc4c(cc3c2=O)OCCO4)cc1	·	·	21µM*	·	?	·
Cc1ccc(-c2nc(NCc3ccc(F)cc3)n(S(C)(=O)=O)n2)cc1	0%	?	-3%	-26%	?	?
CC1CCCCN1CCNC(=O)c1cc2c(=O)n(C)c3ccccc3c2n1C (configuration not stated)	1%	-55*	?	-11%	?	-12%
CCc1ccc(-c2cc(C)no2)cc1S(=O)(=O)N1CCN(c2ccccc2F)CC1	-2%	7	?	-1%	-10%	2%
Cc1cc(=O)n2nc(N3CCCC3C(=O)Nc3cccc(F)c3)sc2n1 (configuration not stated)	-9%	16	0%	0%	-25%	-9%
Cc1cccc(N(C)c2cc(C)nc3nc(C)nn23)c1	?	75	16µM*	-16%	?	-3%
SMILES	uPA surface inh	IL-1B inflam inh	DT40 TDP1 CPT	HT1080-NT tox	TDP1 cell noCPT	HT1080 IDH1KD tx
O=C(O)CCCn1cc(NC(=O)c2cc(F)c(F)cc2Cl)cn1	-3%	-24	?	-4%	23µM*	0%
Cc1ccc(N2CC(C(=O)NCCC3=CCCCC3)CC2=O)cc1 (configuration not stated)	1%	10	9%	2%	3%	0%
O=C(N[C@@H]1C/C=C\C[C@@H](CC(=O)N(CCO)Cc2ccccc2)C(=O)NC[C@H](c2ccccc2)OC1=O)OCC1c2ccccc2-c2ccccc21	?	-6	2.6µM*	?	7.3µM*	-21%
NC(=O)c1ccsc1NC(=O)c1ccc([N+](=O)[O-])o1	7.1µM*	-68*	13µM*	?	8.2µM*	?
O=C1OC(c2ccc(F)cc2)CC1CN1CCOCC1 (configuration not stated)	·	-11	5.8µM*	?	10µM*	16µM*
Cc1ccc(C(=O)N2CCN(c3ccccc3Cl)CC2)cc1[N+](=O)[O-]	7%	-10	29µM*	-2%	?	3%
Cc1ccc(NC(=O)Cn2c(=O)n(CCCCC(=O)NCCc3ccccc3)c(=O)c3ccccc32)c(C)c1	·	·	-20%	·	-24%	·
CSc1ncnc2ncn(C)c12	-2%	13	19%	9%	12%	14%
COc1ccc(N(CC(=O)NCCSc2ccccc2)S(=O)(=O)c2ccccc2)c(OC)c1	-5%	-29	?	-1%	13µM*	-5%
CC1(C)Cc2c(c(N3CCCC3)nc3sc4c(N5CCN(CCO)CC5)ncnc4c23)CO1	-20%	-61*	16µM*	?	11µM*	-5%
COc1cc2cc(CCCOC(=O)CCCC(=O)O)oc(=O)c2cc1OC	11%	18	2%	0%	0%	-5%
Cc1ccc(NC(=O)CSc2nnc(Cc3csc(C)n3)o2)c(C)c1	-9%	1	8%	-2%	-11%	-2%
O=C(c1ccccc1)c1ccc2nc(-c3ccc(NC(=O)c4ccccc4F)cc3)[nH]c2c1	-9%	17	3.7µM*	?	3.3µM*	?
Oc1cccc(-c2sc3ccccc3c2-c2ccc(OCCN3CCCCC3)cc2)c1	·	0	18µM*	21µM*	12µM*	12µM*
